Measurements from PubChem BioAssay (Tox21).
Inconclusive results are not listed. A call without a number means that no potency is given here. Unmarked numbers belong to inactive results. Calls of active or inactive are those of the source. Unless noted, calls come from the whole dose curve; as a rule, active = well fitted curve in the direction sought with a large enough effect in the repeat runs; inconclusive = weak or mixed curves; inactive = no such curve, though single readings can be large; an effect the other way counts as inactive or inconclusive. Non-standard residues stand in square brackets, D forms with d. Residues, ends and D or L forms follow the SMILES beside them. *: point of attachment. Sta = CC(C)C[C@H](N)[C@@H](O)CC(=O)O; Isovaleryl = CC(C)CC(=O)*

Assays:
[1] = qHTS assay to identify aromatase inhibitors - cell viability counter screen (AID 743084);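 note: cells stimulated with testosterone during compound exposure; nearly all actives have a fitted effect of over 55% in size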
[2] = molecular target: Aryl hydrocarbon receptor (Homo sapiens) (UniProt P35869); test: qHTS assay to identify small molecule that activate the aryl hydrocarbon receptor (AhR) signaling pathway (AID 743085); note: nearly all actives have a fitted effect of over 15% in size; note: potency is the fitted concentration of half-maximal effect;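 for activation: HG2L7.5c1 human HepG2 liver cells with stably integrated DRE-driven firefly reporter; series mostly up to about 70 µM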
Summary of the method: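 Cell line HG2L7.5c1 (human hepatoma, 20× DRE-luc). Plated, 5 h 37C, compound/DMSO added, 24 h 37C. CellTiter-Fluor 30 min 37C → fluorescence; then ONE-Glo 30 min RT → luminescence.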

[3] = qHTS assay to identify small molecule that activate the aryl hydrocarbon receptor (AhR) signaling pathway - cell viability counter screen (AID 743086);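 note: HepG2 liver cells carrying the AhR DRE luciferase reporter; series mostly up to about 70 µM; nearly all actives have a fitted effect of over 45% in size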
Summary of the method: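 HepG2-AhR-luc (HG2L7.5c1) cells, 4000/well, were preincubated 5 h at 37C, exposed to compound in qHTS format for 24 hr at 37C, then given CellTiter-Fluor for 30 min; viability was read as fluorescence in the reporter wells.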

[4] = molecular target: Peroxisome proliferator-activated receptor gamma (Homo sapiens) (UniProt P37231); test: qHTS assay to identify small molecule agonists of the peroxisome proliferator-activated receptor gamma (PPARg) signaling pathway (AID 743094; active = well fitted activation curve with a large enough effect in the signal ratio in the repeat runs, not every such curve was filed as active; the % refers to the signal ratio)
Summary of the method: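 Cell-based bla reporter, HEK293H background, PPARg-driven UAS. Pre-incubation 5 h, 37C, 5% CO2. Compound 17 h, 37C. Substrate 1 h RT; fluorescence.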

[5] = molecular target: Peroxisome proliferator-activated receptor gamma (Homo sapiens) (UniProt P37231); test: qHTS assay to identify small molecule antagonists of the peroxisome proliferator-activated receptor gamma (PPARg) signaling pathway (AID 743191; calls by dose curve; note: series mostly up to about 63 µM; nearly all actives have a fitted effect of over 30% in size)
Summary of the method: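 GeneBLAzer PPARg UAS-bla HEK293H cells carrying a UAS-driven beta-lactamase reporter were plated at 3000 cells/well, preincubated 5 h at 37C, then given compound for 17 h at 37C; LiveBLAzer B/G FRET substrate was read after 1 h at room temperature.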

[6] = qHTS assay to identify small molecule antagonists of the peroxisome proliferator-activated receptor gamma (PPARg) signaling pathway - cell viability counter screen (AID 743194); note: nearly all actives have a fitted effect of over 55% in size
Summary of the method: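 PPARg-UAS-bla HEK293H cells were plated, rested 5 h at 37 C, then treated with compounds plus rosiglitazone (50 nM final) for 17 h at 37 C; viability was then read by CellTiter-Glo luminescence after 30 min at room temperature.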

[7] = qHTS assay for small molecule agonists of the antioxidant response element (ARE) signaling pathway (AID 743202; active = well fitted activation curve with a large enough effect in the signal ratio in the repeat runs, not every such curve was filed as active; the % refers to the signal ratio; note: potency is the fitted concentration of half-maximal effect)
Summary of the method: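 Following a 16 h, 37 C exposure of reporter HepG2 cells (ARE-driven beta-lactamase, 2,000 cells/well) to compounds, FRET substrate was applied for 2 h at room temperature and fluorescence intensity recorded.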

[8] = qHTS assay for small molecule agonists of the antioxidant response element (ARE) signaling pathway - cell viability counter screen (AID 743203; calls by dose curve; note: nearly all actives have a fitted effect of over 55% in size)
Summary of the method: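 Measured in the same wells as the beta-lactamase ARE reporter, this read-out is CellTiter-Glo luminescence from HepG2 ARE-bla cells given compounds for 16 hrs.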

[9] = qHTS assay for small molecule activators of the heat shock response signaling pathway - cell viability counter screen (AID 743209); note: nearly all actives have a fitted effect of over 50% in size
Summary of the method: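 Same-well multiplex: after 2.5 h room-temperature incubation with LiveBLAzer B/G substrate and fluorescence reading, CellTiter-Glo reagent was added to HSE-bla HeLa cells that had received compound for 5 h at 37 C; luminescence read after 30 min.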

[10] = qHTS assay for small molecule activators of the heat shock response signaling pathway (AID 743210; active = well fitted activation curve with a large enough effect in the signal ratio in the repeat runs, with a control signal flat, not every such curve was filed as active; the % refers to the signal ratio; note: series mostly up to about 63 µM)
Summary of the method: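 Heat shock element–beta-lactamase HeLa reporter cells; qHTS with compounds for 5 h at 37 C; detection by FRET substrate fluorescence after 2.5 h at RT.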

[11] = qHTS assay to identify small molecule agonists of the peroxisome proliferator-activated receptor delta (PPARd) signaling pathway - cell viability counter screen (AID 743211); note: nearly all actives have a fitted effect of over 55% in size
Summary of the method: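 HEK293H PPARd-bla, 3000 cells/well; 5 h preincubation 37C/5% CO2; cpd in DMSO, 17 h 37C; B/G FRET substrate 2 h RT; CellTiter-Glo 30 min RT, luminescence.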

[12] = molecular target: Peroxisome proliferator-activated receptor delta (Homo sapiens) (UniProt Q03181); test: qHTS assay to identify small molecule agonists of the peroxisome proliferator-activated receptor delta (PPARd) signaling pathway (AID 743212; calls by dose curve)
Summary of the method: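 Beta-lactamase reporter read by fluorescence (LiveBLAzer B/G FRET, 2 h, room temperature). Test agents, in DMSO, incubated at 37 C with PPARd-bla HEK293H cells.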

[13] = molecular target: Peroxisome proliferator-activated receptor delta (Homo sapiens) (UniProt Q03181); test: qHTS assay to identify small molecule antagonists of the peroxisome proliferator-activated receptor delta (PPARd) signaling pathway (AID 743215; active = well fitted inhibition curve with a large enough effect in the signal ratio in the repeat runs, not every such curve was filed as active; the % refers to the signal ratio;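 note: cells stimulated with agonist L165041 at 300 nM final during compound exposure; series mostly up to about 62 µM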)
Summary of the method: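 Fluorescence from cleaved LiveBLAzer B/G FRET substrate (2 h, room temperature) reports PPARd-driven beta-lactamase in HEK293H UAS-bla cells. Cells had been treated 17 h at 37 C with compound plus 300 nM final L165041.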

[14] = molecular target: Bile acid receptor (Homo sapiens) (UniProt Q96RI1); test: qHTS assay to identify small molecule antagonists of the farnesoid-X-receptor (FXR) signaling pathway (AID 743217; active = well fitted inhibition curve with a large enough effect in the signal ratio in the repeat runs, not every such curve was filed as active; the % refers to the signal ratio)
Summary of the method: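 FRET fluorescence after 2 h room-temperature LiveBLAzer loading gives the readout. Prior step: FXR-bla HEK 293T cells, seeded and incubated 5 h, received test compounds plus 50 uM final CDCA for 16 h at 37 °C.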

[15] = molecular target: Bile acid receptor (Homo sapiens) (UniProt Q96RI1); test: qHTS assay to identify small molecule agonists of the farnesoid-X-receptor (FXR) signaling pathway (AID 743220; active = well fitted activation curve with a large enough effect in the signal ratio in the repeat runs, not every such curve was filed as active; the % refers to the signal ratio)
Summary of the method: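 FXR-UAS-bla HEK 293T cells carrying a UAS-driven beta-lactamase reporter were plated for 5 h at 37C/5% CO2, then exposed to DMSO-dissolved Tox21 10K compounds for 16 h at 37C. A LiveBLAzer B/G FRET substrate was loaded for 2 h at room temperature before fluorescence reading.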

[16] = qHTS assay to identify small molecule antagonists of the farnesoid-X-receptor (FXR) signaling pathway - cell viability counter screen (AID 743221; active = well fitted cell-killing curve with a large enough effect in the repeat runs, not every such curve was filed as active; note: nearly all actives have a fitted effect of over 50% in size)
Summary of the method: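 Luminescence from CellTiter-Glo measures cytotoxicity in GeneBLAzer FXR-UAS-bla HEK 293T cells. Cells were exposed to compounds with 50 uM chenodeoxycholic acid (final) for 16 h at 37 C, in wells also used for the reporter readout.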

[17] = qHTS assay to identify small molecule antagonists of the peroxisome proliferator-activated receptor delta (PPARd) signaling pathway - cell viability counter screen (AID 743213); note: nearly all actives have a fitted effect of over 50% in size
Summary of the method: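 Luminescence from CellTiter-Glo, added after the bla read and incubated 30 min at room temperature, gives viability of HEK293H PPARd-bla cells exposed to compounds for 17 h at 37 C with 300 nM L165041.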

[18] = molecular target: Vitamin D3 receptor (Homo sapiens) (UniProt P11473); test: qHTS assay to identify small molecule agonists of the vitamin D receptor (VDR) signaling pathway (AID 743222; calls by dose curve)
Summary of the method: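 Following 4 h attachment at 37C, VDR-bla cells (2,000 per well) received DMSO-dissolved compounds or controls. After 16 h incubation, LiveBLAzer B/G FRET substrate was added and fluorescence read 2 h later at room temperature.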

[19] = molecular target: Vitamin D3 receptor (Homo sapiens) (UniProt P11473); test: qHTS assay to identify small molecule antagonists of the vitamin D receptor (VDR) signaling pathway (AID 743223; active = well fitted inhibition curve with a large enough effect in the signal ratio in the repeat runs, not every such curve was filed as active; the % refers to the signal ratio)
Summary of the method: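 Antagonist mode uses 1alpha,25-dihydroxyvitamin D3 at 3 nM final as stimulus. VDR-bla cells receive compounds in DMSO, incubate 16 h at 37C, then a beta-lactamase FRET substrate for 2 h at room temperature before fluorescence measurement.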

[20] = qHTS assay to identify small molecule agonists of the farnesoid-X-receptor (FXR) signaling pathway - cell viability counter screen (AID 743218); note: nearly all actives have a fitted effect of over 45% in size
Summary of the method: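 Readout: CellTiter-Glo luminescence, 30 min RT, multiplexed after the FXR-bla FRET reading. HEK 293T FXR-UAS-bla cells received compound 5 h post-plating and were incubated 16 h at 37 C.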

Peroxisome proliferator-activated receptor delta (Homo sapiens), sequence (Q03181 whole entry, looked up): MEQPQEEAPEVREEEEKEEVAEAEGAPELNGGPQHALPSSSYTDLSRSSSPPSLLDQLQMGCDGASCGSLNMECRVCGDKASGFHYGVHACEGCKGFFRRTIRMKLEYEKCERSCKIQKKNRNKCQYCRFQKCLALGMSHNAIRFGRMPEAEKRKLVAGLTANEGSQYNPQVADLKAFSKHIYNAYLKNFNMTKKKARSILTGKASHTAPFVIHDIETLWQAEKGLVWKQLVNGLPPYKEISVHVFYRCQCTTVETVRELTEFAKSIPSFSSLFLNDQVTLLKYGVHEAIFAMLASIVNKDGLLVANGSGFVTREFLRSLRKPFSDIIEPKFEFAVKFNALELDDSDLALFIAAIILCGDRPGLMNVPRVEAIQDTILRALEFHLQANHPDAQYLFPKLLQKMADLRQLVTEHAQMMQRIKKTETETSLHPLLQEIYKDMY
Aryl hydrocarbon receptor (Homo sapiens), sequence (P35869 whole entry, looked up): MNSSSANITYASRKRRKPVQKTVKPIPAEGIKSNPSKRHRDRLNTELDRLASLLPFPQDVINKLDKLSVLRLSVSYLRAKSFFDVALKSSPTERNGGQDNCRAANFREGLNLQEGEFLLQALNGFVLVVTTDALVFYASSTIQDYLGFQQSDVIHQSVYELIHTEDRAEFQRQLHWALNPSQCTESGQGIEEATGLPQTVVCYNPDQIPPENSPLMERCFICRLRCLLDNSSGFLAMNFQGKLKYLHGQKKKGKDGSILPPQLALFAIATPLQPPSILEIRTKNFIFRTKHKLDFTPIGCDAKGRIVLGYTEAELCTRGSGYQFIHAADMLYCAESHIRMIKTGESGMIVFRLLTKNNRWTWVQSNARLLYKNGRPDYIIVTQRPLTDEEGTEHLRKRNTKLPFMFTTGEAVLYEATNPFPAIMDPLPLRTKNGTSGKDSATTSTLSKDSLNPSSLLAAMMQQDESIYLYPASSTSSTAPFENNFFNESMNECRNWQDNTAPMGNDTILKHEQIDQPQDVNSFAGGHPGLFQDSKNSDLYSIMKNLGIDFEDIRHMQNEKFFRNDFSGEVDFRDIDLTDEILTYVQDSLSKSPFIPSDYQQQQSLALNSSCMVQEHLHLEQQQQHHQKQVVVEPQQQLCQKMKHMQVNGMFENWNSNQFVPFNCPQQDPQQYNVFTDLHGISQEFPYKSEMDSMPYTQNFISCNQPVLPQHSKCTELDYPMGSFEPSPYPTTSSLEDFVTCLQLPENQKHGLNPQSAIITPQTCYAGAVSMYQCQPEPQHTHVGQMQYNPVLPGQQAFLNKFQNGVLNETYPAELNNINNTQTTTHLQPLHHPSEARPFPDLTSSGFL
Vitamin D3 receptor (Homo sapiens), sequence (P11473 whole entry, looked up): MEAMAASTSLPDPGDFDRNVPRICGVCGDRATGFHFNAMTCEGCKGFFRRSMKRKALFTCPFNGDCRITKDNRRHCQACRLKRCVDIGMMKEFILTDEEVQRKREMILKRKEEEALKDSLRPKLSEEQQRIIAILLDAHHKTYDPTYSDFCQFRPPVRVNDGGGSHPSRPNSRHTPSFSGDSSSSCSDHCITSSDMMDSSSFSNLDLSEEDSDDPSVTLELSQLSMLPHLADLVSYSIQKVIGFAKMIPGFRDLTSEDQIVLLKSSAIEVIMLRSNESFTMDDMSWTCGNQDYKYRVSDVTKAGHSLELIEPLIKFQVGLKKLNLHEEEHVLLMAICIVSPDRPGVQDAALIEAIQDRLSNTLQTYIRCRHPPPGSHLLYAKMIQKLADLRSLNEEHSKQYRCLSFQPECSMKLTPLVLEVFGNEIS
Peroxisome proliferator-activated receptor gamma (Homo sapiens), sequence (P37231 whole entry, looked up): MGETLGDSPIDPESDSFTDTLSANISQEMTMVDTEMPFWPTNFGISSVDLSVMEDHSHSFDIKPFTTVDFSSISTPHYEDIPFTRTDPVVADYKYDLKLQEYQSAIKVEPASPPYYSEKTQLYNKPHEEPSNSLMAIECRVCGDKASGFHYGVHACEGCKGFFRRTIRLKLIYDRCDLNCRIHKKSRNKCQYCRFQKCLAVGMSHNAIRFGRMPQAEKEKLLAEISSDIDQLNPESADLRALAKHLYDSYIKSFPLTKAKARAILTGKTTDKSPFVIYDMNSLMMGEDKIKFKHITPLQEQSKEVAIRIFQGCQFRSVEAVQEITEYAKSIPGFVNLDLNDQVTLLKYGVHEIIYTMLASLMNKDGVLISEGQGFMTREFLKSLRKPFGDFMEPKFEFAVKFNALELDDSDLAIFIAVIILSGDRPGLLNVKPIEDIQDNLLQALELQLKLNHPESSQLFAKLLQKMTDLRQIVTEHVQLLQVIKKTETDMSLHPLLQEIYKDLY
Bile acid receptor (Homo sapiens), sequence (Q96RI1 whole entry, looked up): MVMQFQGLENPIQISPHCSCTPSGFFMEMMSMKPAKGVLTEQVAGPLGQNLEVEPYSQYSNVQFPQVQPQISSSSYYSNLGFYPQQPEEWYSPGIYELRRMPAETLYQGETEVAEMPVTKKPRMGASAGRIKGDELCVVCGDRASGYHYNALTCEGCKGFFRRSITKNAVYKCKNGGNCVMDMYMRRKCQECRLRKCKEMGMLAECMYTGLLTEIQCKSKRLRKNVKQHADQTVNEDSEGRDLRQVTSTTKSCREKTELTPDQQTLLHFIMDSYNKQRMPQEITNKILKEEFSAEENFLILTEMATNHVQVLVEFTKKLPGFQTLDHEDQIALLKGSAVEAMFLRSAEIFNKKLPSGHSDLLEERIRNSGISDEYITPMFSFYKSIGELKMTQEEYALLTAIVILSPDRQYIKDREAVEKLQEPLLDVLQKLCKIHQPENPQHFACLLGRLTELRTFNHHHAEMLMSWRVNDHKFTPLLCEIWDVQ

Row | SMILES | outcome [1] | Potency [2] | outcome [3] | outcome [4] | outcome [5] | outcome [6] | Potency [7] | outcome [8] | Potency [9] | outcome [10] | outcome [11] | outcome [12] | outcome [13] | outcome [14] | outcome [15] | outcome [16] | outcome [17] | outcome [18] | outcome [19] | outcome [20]
1 | C/C(Cl)=C/CCl | inactive | inactive | inactive | inactive | inactive | inactive | 31.2 µM (active) | inactive | inactive | inactive | inactive | inactive | inactive | inactive | inactive | inactive |  |  |  | 
2 | CCCCCCCCC1CO1 (configuration not stated) | inactive | inactive | inactive | inactive | inactive | inactive | inactive | inactive | inactive | inactive | inactive | inactive | inactive | inactive | inactive | inactive | inactive | inactive | inactive | 
3 | CCCCC(CC)COC(=O)CC#N (configuration not stated) | inactive | inactive | inactive | inactive | inactive | inactive | inactive | inactive | inactive | inactive | inactive |  |  | inactive | inactive | inactive | inactive | inactive | inactive | inactive
4 | CC(C)(C)c1ccc(N)cc1 | inactive | inactive | inactive | inactive | inactive | inactive | inactive | inactive | inactive | inactive | inactive | inactive | inactive |  |  | inactive | inactive | inactive |  | 
5 | C=C(C)C(=O)OCCOC1CC2CC1C1C=CCC21 (configuration not stated) | inactive | inactive | inactive | inactive | inactive | inactive | inactive | inactive | inactive | inactive | inactive | inactive | inactive | inactive | inactive | inactive | inactive | inactive |  | inactive
6 | N=C(N)S(=O)O | inactive | inactive | inactive | inactive | inactive | inactive | inactive | inactive | inactive | inactive | inactive |  |  |  |  |  | inactive | inactive | inactive | inactive
7 | Cc1nc2ccc(Cl)cc2[nH]1 | inactive | 30.6 µM (active) | inactive | inactive | inactive | inactive | inactive | inactive | inactive | inactive | inactive |  |  | inactive | inactive | inactive | inactive | inactive | inactive | inactive
8 | CC1=C(O)C(=O)CO1 | inactive | inactive | inactive | inactive | inactive |  |  | inactive | inactive | inactive | inactive | inactive | inactive |  |  | inactive | inactive |  | inactive | 
9 | CCCCN=C(N)N=C(N)N | inactive | inactive | inactive | inactive | inactive |  |  | inactive | inactive | inactive | inactive | inactive | inactive |  |  | inactive | inactive |  |  | 
10 | C=CCn1cc[n+](C)c1 | inactive | inactive | inactive | inactive | inactive |  | inactive | inactive | inactive | inactive | inactive |  |  |  |  | inactive | inactive | inactive | inactive | inactive
11 | C=CC(=O)OCC[N+](C)(C)C | inactive | inactive | inactive | inactive | inactive | inactive |  | inactive | inactive | inactive | inactive | inactive | inactive | inactive | inactive | inactive |  | inactive | inactive | inactive
12 | O=P(O)(O)C(O)(Cc1cccnc1)P(=O)(O)O | inactive | inactive | inactive | inactive |  | inactive | inactive | inactive | inactive | inactive | inactive | inactive | inactive | inactive | inactive | inactive | inactive | inactive | inactive | 
13 | CC(C)CC(=O)N[C@H](C(=O)N[C@H](C(=O)N[C@@H](CC(C)C)[C@@H](O)CC(=O)N[C@@H](C)C(=O)N[C@@H](CC(C)C)[C@@H](O)CC(=O)O)C(C)C)C(C)C (Isovaleryl-VV[Sta]A[Sta]-OH) | inactive | inactive | inactive | inactive | inactive | inactive | inactive | inactive | inactive |  | inactive | inactive | inactive |  |  |  | inactive | inactive | inactive | inactive
14 | CC(C)OC(=O)C(C(=O)OC(C)C)=C1SC=CS1 | inactive | inactive | inactive | inactive | inactive |  |  | inactive | inactive |  | inactive | inactive | inactive |  |  | inactive | inactive | inactive | inactive | inactive
15 | CCCCCCC(O)CO (configuration not stated) | inactive | inactive | inactive | inactive | inactive | inactive |  | inactive |  | inactive | inactive |  | inactive | inactive | inactive |  | inactive |  |  | inactive
16 | C[C@@H](CN1CC(=O)NC(=O)C1)N1CC(=O)NC(=O)C1 | inactive | inactive | inactive | inactive | inactive | inactive |  | inactive | inactive | inactive | inactive | inactive | inactive |  |  | inactive | inactive | inactive | inactive | inactive
17 | Cc1ccc(NC(N)=O)cc1 | inactive | inactive | inactive | inactive | inactive |  | inactive | inactive | inactive | inactive | inactive | inactive | inactive |  |  | inactive |  | inactive | inactive | inactive
